Source: PubChem BioAssay
Compounds with a hit are over-represented: about 2.8% of the library has one in this group of screens.
S2 tox: Viability Counterscreen for Primary qHTS for Inhibitors of ATXN expression. S2 cells (HEK-293 line with an ATXN2-luciferase reporter) viability, CellTiter-Fluor protease fluorescence, 24 h. Potency, µM (top dose mostly 56.7 µM), usual class: cytotoxic. 400,000 tested, 0.49% active. AID 651635, 2014; further: potency means the concentration at half of the fitted maximal effect; nearly all actives have a fitted effect of over 40% in size
ATXN2 expr inh: Primary qHTS for Inhibitors of ATXN expression | HEK-293 ATXN2-luciferase reporter, luminescence, 24 h | 360,000 tested, 0.72% active | Potency, µM (titrated, usually from 57 µM), inactives show at the highest dose activity change, negative = inhibition, actives largely listed as inhibitors; further: potency means the concentration at half of the fitted maximal effect; on the % scale 0 is the no-effect control and ±100 the full control effect; nearly all actives have a fitted effect of over 55% in size
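qHTS (up to 57 uM final) was run with 24 h compound exposure of reporter cells at 37 °C. Each well was multiplexed: SteadyGlo luminescence measured ATXN2-luciferase expression after a fluorogenic Gly-Phe-AFC viability readout (25 uM final).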
CtBP-E1A blk: qHTS Assay for Inhibitors of the CtBP/E1A Interaction; AlphaScreen GST-E1A/His-CtBP binding, 1536-well; stronger effect = lower value; activity change, % (concentration not given with the values); 340,000 tested, 0.49% active; AID 651724, 2012; in the data active means activity change below about -65%; inconclusive means mostly about -30% to -63%; further: on the % scale 0 is the no-effect control and ±100 the full control effect
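AlphaScreen with 125 nM GST-E1A and 125 nM His-CtBP (5X stocks) in Tris pH 8.0, 300 mM NaCl, BSA, Tween 20, TCEP. Compounds preincubated 2 h at 37 deg C, then glutathione donor/nickel acceptor beads added for 1 h at 37 deg C in dark.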
Six1-Eya2 blk: qHTS Assay for Inhibitors of the Six1/Eya2 Interaction | Homeobox protein SIX1 (Homo sapiens) + Protein phosphatase EYA2 (Homo sapiens), … | AlphaScreen GST-Six1/His-Eya2 binding, biochemical; stronger effect = lower value | activity change, % (no concentration beside the values) | 360,000 tested, 0.56% active | AID 651725, 2012; in the data active means activity change below about -65%; inconclusive means mostly about -30% to -63%; further: on the % scale 0 is the no-effect control and ±100 the full control effect
Target sequence (O00167 whole entry, looked up): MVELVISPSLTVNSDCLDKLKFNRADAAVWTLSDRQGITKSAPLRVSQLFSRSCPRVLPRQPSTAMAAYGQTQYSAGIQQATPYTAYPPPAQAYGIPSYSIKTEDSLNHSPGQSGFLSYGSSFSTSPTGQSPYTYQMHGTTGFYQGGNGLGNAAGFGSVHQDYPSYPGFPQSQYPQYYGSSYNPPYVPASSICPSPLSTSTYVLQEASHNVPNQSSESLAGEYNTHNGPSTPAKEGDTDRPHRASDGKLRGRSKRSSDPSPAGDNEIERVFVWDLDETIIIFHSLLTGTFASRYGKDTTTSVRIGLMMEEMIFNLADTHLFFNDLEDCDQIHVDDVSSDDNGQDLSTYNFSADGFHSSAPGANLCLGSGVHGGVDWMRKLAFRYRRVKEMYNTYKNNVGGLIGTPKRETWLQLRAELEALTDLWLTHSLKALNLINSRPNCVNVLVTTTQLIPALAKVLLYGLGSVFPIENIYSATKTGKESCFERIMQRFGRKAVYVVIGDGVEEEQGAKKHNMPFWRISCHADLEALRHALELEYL
Target sequence (Q15475 whole entry, looked up): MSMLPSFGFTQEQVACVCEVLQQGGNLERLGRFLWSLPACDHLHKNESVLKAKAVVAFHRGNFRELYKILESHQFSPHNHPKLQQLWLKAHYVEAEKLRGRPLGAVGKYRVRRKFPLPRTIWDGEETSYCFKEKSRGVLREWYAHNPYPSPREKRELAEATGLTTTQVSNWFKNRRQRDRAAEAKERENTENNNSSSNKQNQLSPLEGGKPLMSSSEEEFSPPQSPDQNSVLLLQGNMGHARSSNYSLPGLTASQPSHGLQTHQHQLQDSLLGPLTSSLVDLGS
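GST-Six1 + His-Eya2 (5X stock: 250/500 nM); Tris pH 8.0, 300 mM NaCl, 0.05% BSA, 0.02% Tween 20; GSH donor/Ni acceptor beads; 1 h 37 °C dark; AlphaScreen readout.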
TGFb inhibitor: qHTS for Inhibitors of TGF-b; HepG2 CAGA-GFP TGF-b/SMAD3 reporter, GFP fluorescence, 18 h; TGF-beta stimulated, 500 pg/mL final; Potency, µM (series often up to 46.1 µM), without a hit: at the highest dose activity, negative = inhibition, usual class: inhibitors; 410,000 tested, 1.2% active; AID 588855, 2011; further: potency means the concentration at half of the fitted maximal effect; on the % scale 0 is the no-effect control and ±100 the full control effect; nearly all actives have a fitted effect of over 65% in size
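TGF-beta reporter screen: HEPG2 CAGA-GFP, 1% FBS, 500 pg/mL TGF-beta final, 18 h; per-cell GFP summed per well; curves fitted and categorized by class.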
HepG2 tox-1: qHTS for Inhibitors of TGF-b: Cytotox Counterscreen; HepG2 CAGA-GFP viability, ATP luminescence, 18 h; Potency, µM (highest dose often 46.1 µM), without a hit: at the highest dose activity change, negative = cytotoxicity, hits mostly cytotoxic; 410,000 tested, 0.76% active; further: potency means the concentration at half of the fitted maximal effect
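HepG2 CAGA-GFP cells (1000/well, DMEM with 1% FBS) received compound, then TGF-beta at 500 pg/mL final, and were incubated 18 hours at 37 degrees C. Viability was read by CellTiter-Glo luminescence. Media-only wells were set as complete cell-killing and DMSO as no toxicity.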
TGFb confirm: qHTS for Inhibitors of TGF-b: Confirmation of Cherry Picks; 1,600 tested, 63% active; shares compounds with TGFb inhibitor; Potency, µM (highest dose often 46.1 µM), inactives show at the top dose activity, negative = inhibition, actives largely listed as inhibitors; HepG2 CAGA-GFP TGF-b reporter, GFP fluorescence, 18 h; cells stimulated with TGF-beta, 500 pg/mL; further: potency means the concentration at half of the fitted maximal effect; on the % scale 0 is the no-effect control and ±100 the full control effect; nearly all actives have a fitted effect of over 65% in size
HepG2 tox-2: qHTS for Inhibitors of TGF-b: Cytotox Counterscreen for Cherry Picks; shares compounds with TGFb inhibitor; HepG2 CAGA-GFP viability, ATP luminescence, 18 h; cells stimulated with TGF-beta, 500 pg/mL; Potency, µM (titrated, usually from 46.1 µM), for the others: top-dose activity, negative = cytotoxicity, actives largely listed as inhibitors; 1,600 tested, 27% active; AID 720535, 2013; further: potency means the concentration at half of the fitted maximal effect; on the % scale 0 is the no-effect control and ±100 the full control effect; nearly all actives have a fitted effect of over 70% in size
TGFb CCL64 inh: qHTS for Inhibitors of TGF-b: CCL64 Cells Orthogonal Assay for Cherry Picks | shares compounds with TGFb inhibitor | CCL64 CAGA-GFP reporter, TGF-b stimulated, GFP fluorescence, 18 h | Potency, µM (doses to about 46.1 µM), for inactives: at the highest dose activity, negative = inhibition, actives largely listed as inhibitors | 1,600 tested, 41% active | AID 720536, 2013; further: potency means the concentration at half of the fitted maximal effect; nearly all actives have a fitted effect of over 65% in size
COP TGFb inh: qHTS for Inhibitors of TGF-b: Hit Validation in HepG2 Cells using COP promoter; HepG2 COP-GFP TGF-b reporter, GFP fluorescence, 18 h; cells stimulated by added recombinant TGF-beta; Potency, µM (highest dose often 46.1 µM), inactives show at the highest dose activity, negative = inhibition, actives largely listed as inhibitors; shares compounds with TGFb inhibitor; 1,600 tested, 3% active; AID 720537, 2013; further: potency means the concentration at half of the fitted maximal effect; nearly all actives have a fitted effect of over 70% in size
Active calls of the source: *; i = inactive; ? = inconclusive; . = no result given. Unless noted, the call rests on the fitted dose curve; in most records, active means well fitted curve in the direction sought with a large enough effect; inconclusive means small, poorly fitted or top-dose-only effect, or another doubt; inactive means no such curve, though single readings can be large; an effect the other way counts as inactive or inconclusive.

SMILES	S2 tox	ATXN2 expr inh	CtBP-E1A blk	Six1-Eya2 blk	TGFb inhibitor	HepG2 tox-1	TGFb confirm	HepG2 tox-2	TGFb CCL64 inh	COP TGFb inh
O=C(c1ccco1)N1CCN(c2ncnc3scc(-c4ccc(F)cc4)c23)CC1	i	-10%	-11	-3	18µM*	-12%	16µM*	1%	2%	2%
COc1cc(/C=N/NC(=O)c2c(-c3c(Cl)cccc3Cl)noc2C)ccc1OCC(N)=O	i	0%	-3	1	0%	2%	.	.	.	.
CC(C)(C)c1cc(NC(=O)Nc2ccc(-c3cn4c(n3)sc3cc(OCCN5CCOCC5)ccc34)cc2)no1	.	-6%	.	.	.	.	.	.	.	.
CC(=O)Nc1ccc(S(=O)(=O)N2CCN(Cc3nc4sc(C)c(C)c4c(=O)[nH]3)CC2)cc1	i	-12%	2	2	?	-7%	-6%	-11%	16%	-15%
CCOc1cc(/C=N/O)ccc1OCc1ccc(F)cc1	i	24%	-2	2	-17%	-41%	.	.	.	.
Clc1ccc(CSc2nnc(-c3ccccn3)n2Cc2cccs2)cc1Cl	?	?	2	0	8.9µM*	-8%	15µM*	?	?	42%
O=C(c1ccc2c(c1)OCO2)C1CCCN(Cc2ccc(OC(F)F)cc2)C1 (stereo not drawn)	i	.	.	-13	?	-38%	?	?	?	12%
CN1CCN(CCC(=O)N/N=C/c2ccccc2F)CC1	i	9%	-2	12	1%	-1%	.	.	.	.
CCc1ccc(OCC(=O)Nc2ccc(-c3cc4ccccc4oc3=O)c(OC)c2)cc1	?	-18%	-3	12	?	-5%	?	-13%	9%	12%
O=[N+]([O-])c1cccc2c(N3CCCC3)ccnc12	i	?	1	-2	7.1µM*	5.6µM*	7.3µM*	16µM*	?	?
Cc1csc(CNc2ncnc3ccc(-c4ccoc4)cc23)c1	i	12%	.	.	-17%	-7%	.	.	.	.
O=C(Nc1c(O)c2ccccc2oc1=O)c1cccc(F)c1	i	5%	.	.	4%	-3%	.	.	.	.
Cc1ccc(NC(=O)c2cc(S(=O)(=O)NCCC3=CCCCC3)ccc2F)cc1	?	-14%	21	5	11µM*	-9%	18µM*	?	26µM*	36%
CCOC(=O)c1cc([N+](=O)[O-])sc1NC(=O)c1ccc(S(=O)(=O)N2CC3(C)CC2CC(C)(C)C3)cc1 (stereo not drawn)	?	-25%	-3	-2	?	6%	?	?	?	-8%
CC[C@H](C)C1OC(=O)[C@@H](C)[C@@H](CC)NC(=O)[C@H](C)N(C)C(=O)C(C)(C)C(=O)C(C)NC(=O)[C@H](Cc2ccc(OC)cc2)N(C)C(=O)[C@H](C(C)C)N(C)C(=O)CNC(=O)[C@H](CC(C)C)N(C)C(=O)CNC1=O (stereo partly drawn)	?	?	28	24	0.5µM*	4%	1µM*	?	1.3µM*	47%
C[C@H](O)[C@@H]1CN2CCc3c([nH]c4ccccc34)[C@@H]2C[C@@H]1N(C)C(=O)Nc1cc(Cl)cc(Cl)c1	i	-6%	-4	-9	?	-19%	.	.	.	.
COc1cc(Cl)ccc1OC1(C)CCN(Cc2ccc(-c3ccccn3)cc2)C1 (stereo not drawn)	?	-38%	-16	-26	-6%	-38%	.	.	.	.
COc1cc(NC(=O)N2CCc3nc(Nc4cc(Cl)cc(Cl)c4)ncc3C2)cc(OC)c1OC	i	?	-14	-13	18µM*	-5%	21µM*	?	7.3µM*	106%
Cc1ccc(SCCNC(=O)c2ccc(C)c(S(=O)(=O)Nc3cccc(C)c3)c2)cc1	?	?	44	13	13µM*	-2%	?	?	?	52%
Cc1cccc(C)c1OCC(=O)Nc1nonc1-c1ccc(Br)cc1	?	?	.	.	?	-41%	.	.	.	.
CC(=O)N1CCN(c2ccc(NC(=O)c3ccc([N+](=O)[O-])o3)cc2Cl)CC1	?	-36%	-21	-10	6.3µM*	i	4.6µM*	18µM*	12µM*	-28%
O=S(=O)(Nc1cc(Cl)ccc1-n1cncn1)c1cc(Br)ccc1Br	?	?	4	-1	10µM*	-42%	21µM*	?	21µM*	41%
Cc1cc(C)c(S(=O)(=O)NC2CC3CCC2C3)c(C)c1 (stereo not drawn)	i	21%	-15	13	?	-30%	?	-2%	-17%	-5%
CCCCCCCCCC[n+]1cccc2cc(Cl)ccc21	.	.	.	.	?	-84%	.	.	.	.
CCC(=O)Nc1cccc(C(=O)/C=C/c2cc(Br)ccc2OC)c1	18µM*	16µM*	2	0	3.5µM*	11µM*	3.7µM*	7.3µM*	3.7µM*	?
CC1(C(=O)Nc2ccc3c(c2)OCO3)CCN1C(=O)Cc1cc(F)ccc1F (stereo not drawn)	i	-3%	3	0	1%	-10%	.	.	.	.
CC(=O)Nc1ccc(S(=O)(=O)NCC2CCC(C(=O)NCCc3ccc(C)cc3)CC2)cc1 (stereo not drawn)	i	3%	.	.	-11%	-12%	.	.	.	.
O=C1N[C@@H](Cc2c[nH]c3ccccc23)COC(=O)[C@@H](Cc2ccc(F)cc2)CC/C=C/C[C@@H]1CC(=O)N(CCO)Cc1ccccc1	?	?	-16	-18	8.9µM*	-2%	5.8µM*	-8%	?	21%
COc1ccc(Cl)cc1NC(=O)CN1c2ccccc2CC1C (stereo not drawn)	i	-18%	-14	-17	?	-40%	?	-21%	?	28%
